Screening results deposited in PubChem BioAssay by National Center for Advancing Translational Sciences (NCATS).
This is one part of a sample in which hits are shown more often than they occur.
TbPYK inhibitor – T. brucei pyruvate kinase inhibition; Q57TT1; TbPYK enzyme, Kinase-Glo Plus ATP luminescence, 45 min; Potency, µM (highest dose often 76.8 µM), actives largely listed as inhibitors; hit rate 0.12% among 410,000; AID 624173; also: nearly all actives have a fitted effect of over 50% in size
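In this concentration-response screen, enzyme-free wells defined baseline while DMSO plates tracked drift. Each reaction combined TbPYK, substrate, compound and 130 uM ADP for 45 min at room temperature. Kinase-Glo Plus luminescence gave the signal.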
Shiga inhibitor – inhibitors of Shiga toxin in Vero cells | Vero cells, Shiga toxin protein synthesis inhibition reporter | inhibition, % at 38.7 µM | hit rate 9.2% among 290,000; in the data active = inhibition mostly above about 28%, no sharp cut-off; inactive = mostly below about 43%
NS1 inh – inhibitors of influenza NS1 protein function | AID 2326 | Potency, µM (highest dose often 46.1 µM) | hit rate 0.4% among 270,000; calls by dose curve; also: actives are rising curves; nearly all actives have a fitted effect of over 50% in size
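Recovery from NS1-induced slow growth read by OD600 in budding yeast switched to galactose assay medium (pH 6.0, -URA) at 1:100 dilution. Compound 23 nl per well; the matching strain lacking NS1 serves as control.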
Cycloheximide cs – counter-screen for Shiga toxin inhibitors: cycloheximide protein synthesis inhibition. AID 2314. hit rate 12% among 300,000. max response, %. cell reporter, cycloheximide protein synthesis inhibition counterscreen; in the data active = max response mostly above about 13%, no sharp cut-off; inactive = mostly below about 14%; also: read at 38.3 µM for the half of the compounds with a filed dose
SARS PLP yeast – SARS-CoV PLP inhibition in yeast | S. cerevisiae expressing SARS-CoV PLpro, growth rescue | Potency, µM (titrated, usually from 32.9 µM), actives largely listed as activators | hit rate 0.19% among 330,000; calls by dose curve; also: nearly all actives have a fitted effect of over 55% in size
LmPK inhibitor – blocks Leishmania mexicana pyruvate kinase activity; Q27686; purified LmPK, Kinase-Glo ATP luminescence, 1 h; Potency, µM (series often up to 57.5 µM), most hits filed as inhibitors; hit rate 0.37% among 290,000; AID 1721
Target sequence (Q27686 whole entry, looked up): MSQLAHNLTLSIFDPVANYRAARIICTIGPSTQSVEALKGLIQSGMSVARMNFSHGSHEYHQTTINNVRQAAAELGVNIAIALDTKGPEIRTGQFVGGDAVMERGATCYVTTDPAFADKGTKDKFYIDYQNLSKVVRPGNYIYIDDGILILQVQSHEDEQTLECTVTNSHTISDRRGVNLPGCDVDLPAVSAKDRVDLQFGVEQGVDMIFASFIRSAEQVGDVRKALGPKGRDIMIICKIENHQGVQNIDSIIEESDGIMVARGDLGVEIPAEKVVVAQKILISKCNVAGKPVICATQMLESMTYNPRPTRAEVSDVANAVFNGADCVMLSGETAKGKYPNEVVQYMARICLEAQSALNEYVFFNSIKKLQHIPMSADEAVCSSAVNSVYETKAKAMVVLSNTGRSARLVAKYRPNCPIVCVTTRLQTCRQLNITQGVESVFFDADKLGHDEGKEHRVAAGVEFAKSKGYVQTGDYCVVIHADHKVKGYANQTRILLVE
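qHTS format; LmPK 0.1 nM; substrates PEP 0.5 mM and ADP 0.1 mM. One-hour room-temperature incubation, then coupled luciferase luminescence; 0.5 nM enzyme wells mark activation.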
A number is an active result; - = inactive; ? = inconclusive; . = not tested or not shown; + = active, no number; [ ] = dose if it differs, or a comment. Unless noted, calls follow the shape of the dose curve; as a rule, active = well fitted curve in the direction sought with a large enough effect; inconclusive = small, poorly fitted or top-dose-only effect, or another doubt; inactive = no such curve, though single readings can be large; an effect the other way counts as inactive or inconclusive.

SMILES	TbPYK inhibitor	Shiga inhibitor	NS1 inh	Cycloheximide cs	SARS PLP yeast	LmPK inhibitor
COc1ccc(OCC(=O)O/N=C(\N)Cc2ccc(Cl)cc2Cl)cc1	-	-	-	-	-	-
CC(C)n1c(=O)c2ccccc2n1C(=O)c1ccccc1	-	.	.	.	.	.
Cc1ccc(NC2=CC(=O)c3sc(C)nc3C2=O)cc1	.	-	.	-	.	.
CN(C)c1ccc(/C=C/C(=O)c2ccccc2)cc1[N+](=O)[O-]	-	+	-	62	-	-
C#CCN(CC=C)C(=O)c1ccc2nc(C3CCCCC3)oc2c1	-	-	-	19	-	-
O=C1/C(=C/c2cccnc2)SC(=S)N1CC1CCCO1 (centres undefined)	-	-	.	-	-	-
COc1ccc(/C=C/C(=O)CCC(=O)O)cc1	-	56.3	-	32.0	-	-
O=C(NCc1ccccc1F)C1CCCN(S(=O)(=O)c2ccc(-n3cnnn3)cc2)C1 (centres undefined)	-	-	-	-	-	-
c1csc(Cc2nc3ccccc3[nH]2)c1	-	-	-	24	-	-
COc1cccc(-c2c(-c3cc(OC)cc(OC)c3)n(C)c3ccc(-c4cnc(N5CCOCC5)nc4)cc23)c1	-	.	.	.	-	.
Cc1ccc(NC(=O)CN2C(=O)N/C(=C/c3ccccc3OCc3cccc(C(=O)O)c3)C2=O)cc1	-	47.6	-	43.2	-	-
S=C(NCCc1ccccc1)N1CCN(C(=S)NCCc2ccccc2)CC1	-	.	.	.	-	.
O=C(CCC(=O)N1CCN(S(=O)(=O)c2ccccc2Cl)CC1)c1ccccc1	-	.	.	.	-	.
Cc1ccc2[nH]c(=O)c(-c3nc4cc(C)ccn4c3NCc3ccco3)cc2c1	-	-	-	23.9	-	-
Cc1cc(C(=O)N2CCC2(C)C(=O)NCC(C)(C)C)nn1C (centres undefined)	-	.	.	.	.	.
COc1ccc(-c2noc(-c3ccoc3C)n2)cc1	-	56	-	59	-	?
CC1(C(=O)O)CCCN1C(=O)c1cccc(F)c1 (centres undefined)	-	.	.	.	.	.
COc1cc(/C=N/OCC(=O)NC23CC4CC(CC(C4)C2)C3)ccc1OCc1ccccc1	-	101	-	36	-	-
CCNC(=O)c1cc2ccccc2o1	-	-	-	-	-	-
CCOc1ccc2[nH]c3c(NCCN(CC)CC)ncnc3c2c1	-	-	-	-	-	-
O=C(NCCC1=CCCCC1)c1cc(COc2c(F)cccc2F)on1	-	-	-	-	-	-
Cc1ccccc1C(=O)NC(=S)Nc1sc2c(c1C#N)CCCC2	-	-	?	-	-	-
Cc1cc(C(=O)Nc2ccc(N3CCOCC3)c(Cl)c2)c(C)o1	-	41.7	-	33.7	-	-
O=C(Nc1nnc(C2CC2)s1)C1CC(=O)N(c2ccc3c(c2)OCCO3)C1 (centres undefined)	-	31	-	31	-	-
O=C(NC1CCCCC1)c1ccc(-c2cn[nH]c2)c2ccoc12	-	.	.	.	.	.
SMILES	TbPYK inhibitor	Shiga inhibitor	NS1 inh	Cycloheximide cs	SARS PLP yeast	LmPK inhibitor
O=C(Nc1ccc(O)cc1)c1ccc(NC(=O)c2cccs2)cc1	-	87	-	38	-	-
Cc1ccc(C(=O)OCc2cn3ccccc3n2)cc1	-	-	-	15	-	-
O=C(Nc1nc2ccccc2[nH]1)C1CCCC1	-	81	.	60	-	-
Cc1ccc(CNC(=O)CCc2c(C)nc3c4c(C)cc(C)nc4nn3c2C)cc1	-	.	.	.	.	.
CCC1(c2ccccc2)SC(N)=NC1=O (centres undefined)	-	.	.	.	.	.
COc1ccc(CCNc2ncnc3c2cnn3-c2ccc(F)cc2)cc1	-	.	.	.	.	.
COc1ccc(C(=O)Nc2nnc(C(F)(F)F)s2)cc1	-	98	-	27	-	-
O/N=C/c1ccn(-c2ccc(Br)cc2)c1	-	69	.	40	-	-
Cc1ccccc1CNC(=O)Cc1cccs1	-	49.6	.	43.7	-	-
Cc1ccc(N2C(=O)N(CC(=O)Nc3ccccc3C)C(=O)C2C)cc1 (centres undefined)	-	18.1	-	19.5	-	-
COc1ccc(NC(=O)NCCc2cccc(Cl)c2)cc1OC	-	-	-	34	-	-
CC(=O)c1cccc(NC(=O)NCc2ccccn2)c1	-	50	-	31	-	-
Cn1ccnc1C(=O)c1cccc(Br)c1	-	40	-	17	-	-
COC(=O)N/N=C/c1c(C)c(C(=O)c2ccc(F)cc2)n2ccccc12	-	-	-	-	-	-
COc1ccccc1NC(=O)c1csc2c1CCCC2	-	-	-	-	-	-
CC(C)(C)c1ccc(OC(=O)c2cccnc2)cc1	-	-	-	18	-	-
C=C(C)C(=O)Nc1nnc(-c2cccs2)s1	-	81.4	-	21.4	-	-
Cc1ccccc1Nc1nc(N)nc(CSc2nnnn2C)n1	-	117.8	.	48.4	-	-
CC(C)C(=O)Cc1ccc2ccccc2n1	.	.	-	.	.	.
Cc1cccc(NC(=S)NCc2ccc3c(c2)OCO3)c1	-	-	-	-	-	-
N#Cc1ccccc1NC(=O)C(=O)NCCc1csc(-c2ccc(F)cc2)n1	-	.	.	.	-	.
CCN(CC(=O)Nc1ccc(NC(C)=O)cc1)C(=O)Cc1cccc2ccccc12	-	-	-	-	-	-
COc1ccc(NC(=O)N2CCC3(CC2)OCCO3)cc1OC	-	-	-	-	-	-
CCOc1ccc2c(c1)C(C)=CC(C)(C)N2C(=O)Nc1ccccc1	-	-	-	29	-	-
COC(=O)c1c(C)oc2ccc(N(C(=O)Oc3ccccc3)S(=O)(=O)c3ccc(C(C)(C)C)cc3)cc12	-	.	.	.	.	.
SMILES	TbPYK inhibitor	Shiga inhibitor	NS1 inh	Cycloheximide cs	SARS PLP yeast	LmPK inhibitor
O=C(NC1CCCC1)c1noc2c1CCCCC2	-	152	-	37	-	-
N/C(=N\NS(=O)(=O)c1ccccc1)c1ccccn1	-	.	.	.	.	.
COc1ccc2cc(-c3[nH]ncc3CN3C[C@@H]4CCC[C@H]3C4)ccc2c1	-	-	-	32.0	-	-
O=C(Nc1ccccc1)c1cccc(N2C(=O)C3C4C=CC(C4)C3C2=O)c1 (centres undefined)	-	-	-	19	-	-
Cc1cc(C(=O)N/N=C/c2ccc3c(c2)OCO3)c(C)n1-c1ccc(F)cc1	-	62	-	27	-	-
COC(=O)c1ccc(COC(=O)CNC(=O)c2ccc(-c3ccccc3)cc2)cc1	-	46	-	68	-	-
COc1ccc(-c2cn3c(n2)CCC3)cc1	-	53.7	-	37.8	-	-
CC(C)SCc1nc2ccccc2[nH]1	-	-	-	15	-	-
CC1=NN(c2ccccc2)C(=O)/C1=C\c1cc(C)n(C)c1C	-	49	-	29	-	-
